According to the supplement of paper PMC10338343:
± gives the standard deviation.

tested on: MILI (PIWIL2) piRISC loaded with piRNA #1 (26 nt); experiment: pre-steady-state target cleavage rate (min^-1); guide: piRNA #1 5'p-UGAGGUAGUAGGUUGUAUAGUAUCCA; MIWI and MILI are mouse PIWI proteins and EfPiwi is from a freshwater sponge; tags in brackets are library labels; higher = faster piRNA-guided slicing of the target; details: auxiliary factor: 500 nM mouse GTSF1
Summary of the method: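 Sequencing of uncleaved targets, normalised to depth and to weakly complementary targets, was the readout of this Cleave-'n-Seq assay. A transcribed, DNA-blocked target RNA library (0.1 nM) was mixed with 1 nM active affinity-purified piRISC carrying one synthetic guide, with or without 500 nM GTSF1 partner protein, in HEPES–potassium acetate buffer at 33 °C for 0–8 or 0–960 min. Three trials were pooled, k3 was capped at 0.0001 min^-1, and a burst-and-steady-state fit gave the pre-steady-state cleavage rate.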

| Sequence | pre-steady-state target cleavage rate |
| --- | --- |
| GGAGACCUAUGUAUACAACCUAGAUCCUCA | 0.00265 ± 0.0026 |
| GGAGACCUAUCUAUACAACCUACUUCCUGA | 0.0608 ± 0.018 |
| GGAGACCUAACUAUACUACCUACUACCACA | 0.0974 ± 0.017 |
| GGAGACCUAUGAUAUGUUCCUACUCCUCA | < 0.0001 |
| GGAGACCUUACUAUACUACCAACUACCUCA | 0.00617 ± 0.0026 |
| GGAGACCUAUCUAUACAACCUACUACUCUCA | 0.194 ± 0.021 |
| GGAGACCUAUCUAUACAACCUACGACCUCA | 0.0973 ± 0.013 |
| GGAGACCUAACUAUACAUCCUACAACCUCA | 0.246 ± 0.033 |
| GGAGACCUAUGAAAACAUCCUACUACCUCA | 0.00361 ± 0.0024 |
| GGAGAGGAUACUAUACAACCUACUACCUACA | 0.133 ± 0.016 |
| GGAGACCUAACUAUACAACCUACUAGCCUCA | 0.186 ± 0.035 |
| GGAGACCUAUGAUAUCAACGUACUAGCUCA | < 0.0001 |
| GGAGACCUAUGAUUACAACCUAAUACCUCA | 0.00387 ± 0.0022 |
| GGAGACCUUACUAUACAUGCUACUACCUCA | 0.111 ± 0.0086 |
| GGAGACCUAUGUUUACAACCUACUACCUGA | 0.00584 ± 0.0023 |
| GGAGACCUAUGAUAUCAAGCUACUACCUGA | 0.00472 ± 0.003 |
| GGAGACCUAUGAAUACAUCCUACUAGCUCA | 0.00797 ± 0.0028 |
| GGAGACCUAUGUACUACAACCUACUACCUCA | 0.00901 ± 0.0026 |
| GGAGACCUAUGUAUAGAACCUACUACCUCA | 0.0559 ± 0.0092 |
| GGAGACCUAACUAUACAACCUAGAACCUCA | 0.00531 ± 0.005 |

| Sequence | pre-steady-state target cleavage rate |
| --- | --- |
| GGAGACCUAUGUUAUCAACCUACUACCUCA | 0.0125 ± 0.0029 |
| GGAGACCUUACUAAACAACCUACUACCUGA | 0.0914 ± 0.017 |
| GGAGACCUAUGAAUACAACCUACUACUUCA | 0.00709 ± 0.0022 |
| GGAGUGGAUUCUAUACAACCUACUUCCUCA | 0.00383 ± 0.0021 |
| GGAGACCUUACAAUACAACCUACUACGUCA | 0.0615 ± 0.009 |
| GGAGACCAUACUUUACAACCUUCUACCUCA | 0.0105 ± 0.0033 |
| GGAGACCUAUCUAUACAACCUACUAUCCUCA | 0.193 ± 0.023 |
| GGAGACCAUACUUUUCAACCUACUACCUCA | 0.153 ± 0.015 |
| GGAGACCAUACUAUACAAACUACUACCUCA | 0.234 ± 0.017 |
| GGAGACCUAUGAUAUGAACCACUACCUCA | < 0.0001 |
| GGAGACCUAUGUAUGACAACCUACUACCUCA | 0.0123 ± 0.0037 |
| GGAGACCUAUGUAUACAAGCUACUACCACA | 0.177 ± 0.017 |
| GGAGAGGUUACUUUACAACCUACUACCUCA | 0.175 ± 0.01 |
| GGAGACCAUACUAUACUACCUUCUACCUCA | 0.0171 ± 0.0044 |
| GGAGACCUAUGAUAACAACCUACUUGGUCA | < 0.0001 |
| GGAGACCUAUGAUAUGUACCUUCUACGUCA | < 0.0001 |
| GGAGUGGAUACUAAACAACCUACUUCCUCA | 0.00431 ± 0.0024 |
| GGAGACCUAUGAUUACAAGCUACUUCCUCA | 0.0143 ± 0.0037 |
| GGAGAGGAUACUAAACAACCUUCUACCUCA | 0.0108 ± 0.0026 |
| GGAGACCUAACUAUAGUUCCUACUACCUCA | 0.0706 ± 0.013 |
